# Screens deposited in PubChem by National Center for Advancing Translational Sciences (NCATS).
# Most compounds without a hit are left out; they make up all but 2.3% or so of the library.
# FBPA coupling cs: qHTS Assay for Inhibitors of Fructose-1,6-bisphosphate Aldolase from Giardia Lamblia: Coupling assay counterscreen; coupling enzyme system counterscreen, AmpLite Red fluorescence; activity change, negative = inhibition, % at 58.2 µM, hits read low; 0.67% of 290,000 active; AID 2472, 2010; in the data active means activity change below about -30%; further: on the % scale 0 is the no-effect control and ±100 the full control effect
#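 Counterscreen lacking aldolase: glyceraldehyde-3-phosphate coupling-enzyme reagent preincubated 10 min at RT with compound (at 57.5 uM final), then substrate/coupling system with AmpLite Red added; fluorescence read at 525/598 nm after 20 min RT.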
# VDR inhibitor: Inhibitors of the vitamin D receptor (VDR): qHTS. Vitamin D3 receptor (Homo sapiens), P11473. VDR-SRC2-3 peptide fluorescence polarization, 2 h. Potency, µM, without a hit: max response, negative = inhibition, hits mostly inhibitors. 0.93% of 400,000 active. AID 504847, 2011; further: potency means the concentration at half of the fitted maximal effect; on the % scale 0 is the no-effect control and ±100 the full control effect
# Target sequence (P11473 whole entry, looked up): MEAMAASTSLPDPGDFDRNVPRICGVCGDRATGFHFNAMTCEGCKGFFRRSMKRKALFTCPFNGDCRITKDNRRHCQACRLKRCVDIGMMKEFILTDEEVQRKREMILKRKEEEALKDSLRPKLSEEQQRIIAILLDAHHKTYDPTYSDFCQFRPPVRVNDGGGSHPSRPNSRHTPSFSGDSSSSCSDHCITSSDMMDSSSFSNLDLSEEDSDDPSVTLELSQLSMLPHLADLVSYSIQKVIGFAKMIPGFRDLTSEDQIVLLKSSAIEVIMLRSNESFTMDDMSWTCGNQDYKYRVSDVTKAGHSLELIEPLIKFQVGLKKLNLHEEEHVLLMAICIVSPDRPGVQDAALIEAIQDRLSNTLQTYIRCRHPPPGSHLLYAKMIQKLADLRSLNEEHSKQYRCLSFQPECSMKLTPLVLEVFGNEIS
#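 Signal is fluorescence polarization, reporting how far test compounds block the interaction of VDR with the SRC2-3 coregulator peptide after a 2 h room-temperature incubation.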
# HTT aggregate: qHTS Multiplex Assay to Identify Dual Action Probes in a Cell Model of Huntington: Aggregate Formation (GFP); PC12 HttQ103-GFP aggregates, Acumen cytometry, 40 h; AID 1688, 2009; 1.1% of 220,000 active; Potency, µM (highest dose often 46.1 µM), for the others: at the highest dose activity change, negative = inhibition, most hits filed as inhibitors; further: potency means the concentration at half of the fitted maximal effect; on the % scale 0 is the no-effect control and ±100 the full control effect; nearly all actives have a fitted effect of over 60% in size
#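 Huntingtin Q103 exon 1–GFP aggregates in induced PC12 cells (100 nM tebufenozide) were quantified by cytometry from lysates, with compounds dosed in titration.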
# RGS12 GoLoco inh: qHTS Assay for Inhibitors of RGS12 GoLoco Motif Activity (Red Fluorophore). Guanine nucleotide-binding protein G(i) subunit alpha-1 (Homo sapiens), P63096. Gai1:RGS12 GoLoco peptide FP, rhodamine, 10 min. Potency, µM (series often up to 61.6 µM), for inactives: top-dose activity, negative = inhibition, actives largely listed as inhibitors. 0.44% of 230,000 active. AID 880, 2007; active means well fitted inhibition curve with a large enough effect, not every such curve was filed as active; inactive means no such curve, though single readings can be large or run the other way; further: potency means the concentration at half of the fitted maximal effect; on the % scale 0 is the no-effect control and ±100 the full control effect; nearly all actives have a fitted effect of over 30% in size
# Target sequence (P63096 whole entry, looked up): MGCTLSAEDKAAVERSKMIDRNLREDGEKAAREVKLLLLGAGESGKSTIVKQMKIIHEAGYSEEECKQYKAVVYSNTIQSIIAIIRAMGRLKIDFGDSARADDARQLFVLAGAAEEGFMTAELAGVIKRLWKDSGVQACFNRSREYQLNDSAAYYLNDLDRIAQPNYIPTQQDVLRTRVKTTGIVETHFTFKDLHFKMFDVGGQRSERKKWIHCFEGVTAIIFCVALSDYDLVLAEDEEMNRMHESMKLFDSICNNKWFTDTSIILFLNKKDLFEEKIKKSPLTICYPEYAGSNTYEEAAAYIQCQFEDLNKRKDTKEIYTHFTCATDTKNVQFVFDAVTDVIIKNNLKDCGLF
# HTT cytoprotect: qHTS Multiplex Assay to Identify Dual Action Probes in a Cell Model of Huntington: Cytoprotection (ATP) | PC12 HTT-Q103 induced, cytoprotection, ATP luminescence, 40 h | Potency, µM (doses to about 56.4 µM), for inactives: cytoprotection (ATP increase), usual class: activators | 0.14% of 230,000 active | AID 1471, 2008; further: potency means the concentration at half of the fitted maximal effect; % of control where 0% means no effect; nearly all actives have a fitted effect of over 45% in size
#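 Cells were plated at 1500 per well in phenol red-free DMEM with 5% equine and 5% calf serum. Tebufenozide (100 nM final) and compounds were added, then ATPlite reagent, and luminescence was read.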
# JMJD2E inh: qHTS Assay for Inhibitors of Human Jumonji Domain Containing 2E (JMJD2E) | Lysine-specific demethylase 4E (Homo sapiens), B2RXH2 | JMJD2E catalytic domain, FDH-coupled NADH fluorescence (FDH is formaldehyde dehydrogenase) | Potency, µM (titrated, usually from 57.1 µM), for the others: top-dose activity change, negative = inhibition, usual class: inhibitors | 1.6% of 230,000 active | AID 2147, 2009; active means well fitted inhibition curve with a large enough effect, not every such curve was filed as active; inconclusive means small, poorly fitted or top-dose-only effect, or another doubt; inactive means no such curve, though single readings can be large or run the other way;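 further: potency means the concentration at half of the fitted maximal effect; 0% = wells with enzyme and -100% = buffer wells without enzyme; nearly all actives have a fitted effect of over 50% in size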
# An asterisk follows results filed as active; ? = inconclusive; nt = no result given; [ ] = remark or other dose. Unless noted, the call rests on the fitted dose curve; in most records, active means well fitted curve in the direction sought with a large enough effect; inconclusive means small, poorly fitted or top-dose-only effect, or another doubt; inactive means no such curve, though single readings can be large; an effect the other way counts as inactive or inconclusive.
SMILES,FBPA coupling cs,VDR inhibitor,HTT aggregate,RGS12 GoLoco inh,HTT cytoprotect,JMJD2E inh
O=C(O)CSc1c2ccccc2cc2ccccc12,12.5,70.8µM*,nt,nt,nt,nt
O=C(CN(C(=O)c1ccc(Cl)cc1)C1CCCCC1)Nc1ccc(Cl)c([N+](=O)[O-])c1,1.1,2.9%,12.6µM*,-3.7%,28.1%[1.9 µM],3.0%
COc1ccccc1NC(=O)/C(C#N)=C/c1ccncc1,nt,-28.9%,nt,nt,nt,nt
Cc1onc(-c2ccccc2)c1C(=O)NC(=S)NNC(=O)c1ccc(O)cc1,7.5,-4.0%,15.0%,0.9%,nt,2.4%
Nc1ccc2ncccc2c1N,-39.7*,-21.2%,?,-0.9%,-4.7%[10 µM],-25.7%
NNC(=O)c1cncc(Br)c1,10.9,-13.7%,0.0%[9.22 µM],5.1%,-2.8%[10 µM],97.3%
S=C(Nc1cc(Cl)ccc1Cl)Nn1cnnc1,5.6,79.4µM*,-4.4%[9.22 µM],1.6%,-18.5%[10 µM],1.8%
CCN(C(=O)COC(=O)c1ccccc1Cc1ccccc1)c1c(N)n(Cc2ccccc2)c(=O)[nH]c1=O,nt,-11.3%,nt,nt,nt,nt
COc1ccccc1/C=C\C(=O)NCC(=O)N/N=C(\C)Cc1ccccc1,2.2,9.5%,6.9%[9.22 µM],-0.1%,22.3%[10 µM],?
O=C(NCc1cccc(F)c1)c1ccc(CS(=O)c2ccccc2Cl)o1 (stereo unspecified),nt,15.4%,nt,nt,nt,nt
O=C1N=C(N2CCOCC2)S/C1=C/c1ccc(-c2ccccc2Cl)o1,0.0,-14.2%,-3.6%,2.2%,28.5%[10 µM],1.0%
CC[N+]1(C)CCC(O)(/C=C/c2ccccc2)C(C(=O)/C=C/c2ccccc2)C1 (stereo unspecified),nt,50.1µM*,nt,nt,nt,nt
O=C(Nc1cc(Cl)ccc1N1CCOCC1)c1ccc(N2CCCCC2)c([N+](=O)[O-])c1,nt,23.0%,nt,nt,nt,nt
Fc1cccc(F)c1-n1c(CN2CCCCC2)csc1=S,2.3,16.2%,26.2%,6.2%,-47.1%,-0.2%
CCOc1ccc(NCC(=O)c2ccc(C)cc2)cc1,1.9,4.7%,11.2µM*,5.3%,-221.3%,-13.8%
COc1ccc(-c2ccc(CCC(=O)O)n2-c2ccc(Cl)cc2C)cc1,nt,-14.8%,nt,nt,nt,nt
COc1ccc2nc(N3CCC(O)CC3)c(C#N)cc2c1,-33.5*,-23.0%,15.2%,2.8%,-38.1%,?
COc1cc2c(cc1OC)C(c1ccc(Br)cc1)N(C(=O)c1ccccc1C(=O)O)CC2 (stereo unspecified),6.4,8.0%,nt,nt,nt,nt
Cc1c(OCC(=O)NCCCN2CCOCC2)ccc2c1oc(=O)c1ccccc12,nt,1.5%,nt,nt,nt,nt
O=C(Nc1cccc2cccnc12)C(Cl)(Cl)Cl,nt,4.8%,nt,nt,nt,nt
Cc1ccc(CNC(=O)c2cc3c(C)nc4ccccc4c3o2)cc1,-2.5,4.2%,11.2µM*,4.1%,35.9%[10 µM],0.4%
CN1CCN(C2=C(NS(=O)(=O)c3ccccc3)C(=O)c3ccccc3C2=O)CC1,-46.1*,1.8%,nt,nt,nt,nt
CC1(C)CC(N=C2C([N+](=O)[O-])=CC=C3C2=NC2(CCCCC2)N3O)CC(C)(C)N1,-38.4*,-2.5%,2.9%[9.22 µM],14.0%,4.9%[10 µM],?
Cc1cc(C)cc(Oc2nc3ccccn3c(=O)c2/C=C(\C#N)c2nc3ccccc3s2)c1,nt,-28.5%,nt,nt,nt,nt
COc1ccc2[nH]cc(C(=O)CN3CCCC(C)C3)c2c1 (stereo unspecified),-0.6,12.7%,2.3%,-2.1%,-8.7%[0.074 µM],1.1%
SMILES,FBPA coupling cs,VDR inhibitor,HTT aggregate,RGS12 GoLoco inh,HTT cytoprotect,JMJD2E inh
Oc1ccccc1-c1nc2c3ccccc3c3ccccc3c2[nH]1,-46.6*,-2.1%,-2.2%[9.22 µM],11.2%,-4.4%[10 µM],?
NC(=NCc1ccc2c(c1)OCO2)NC(=O)c1ccccc1,-1.0,-17.4%,nt,15.1%,nt,4.47µM*
COc1cc([N+](=O)[O-])cc(/C=N/NC(=O)c2cccnc2)c1O,4.0,-19.0%,23.9%[9.22 µM],-0.2%,40.1%[10 µM],8.91µM*
Cc1ccccc1C(=O)N1CCN(C(c2ccccc2)c2ccccc2)CC1,2.4,-19.4%,-26.8%[9.22 µM],10.2%,11.7%[10 µM],-1.1%
Cc1ccc2ccc3cc(C(=O)Nc4ccc(C)c(F)c4)nc3c2[nH]1,nt,8.1%,nt,nt,nt,nt
CC(c1ccccc1)N1CCC(CNC(=S)Nc2cccc(Cl)c2)C1 (stereo unspecified),-0.1,-1.3%,0.7%,10.7%,-38.2%,?
Cc1cccc(OCC(=O)Nc2ccc(N3CCN(C(=O)c4ccccc4)CC3)cc2)c1,0.2,-0.4%,12.6µM*,2.1%,6.5%[0.074 µM],-11.9%
O=C(C1CCN(S(=O)(=O)c2ccccc2)CC1)N1CCC1,nt,-30.4%,nt,nt,nt,nt
CC(C)(C)C(=O)/C(C#N)=C/c1cccs1,2.4,-9.4%,-9.5%[9.22 µM],17.6%,13.3%[10 µM],11.1%
Cc1cccc(NC(=O)c2oc3ccccc3c2NC(=O)c2cc(=O)c3ccc(C)cc3o2)c1,nt,13.3%,nt,nt,nt,nt
N[C@H](C(=O)O)[C@@H]1[C@@H](C(=O)O)C1(F)F,3.4,2.6%,nt,-1.6%,?,15.8µM*
O=C(NC(=S)Nc1cccc2[nH]ncc12)c1ccccc1,-1.9,5.9%,10µM*,14.2%,-9.2%,-1.2%
NC(=S)Nc1cccc2[nH]ncc12,2.5,6.5%,2.8%,11.6%,-33.2%,-19.7%
COc1cc(OC)cc(C(=O)OCC(=O)NC2CCCCCC2)c1,nt,-20.7%,nt,nt,nt,nt
Cc1c(Cl)sn(-c2ccc(Cl)cc2)c1=O,6.8,44.7µM*,16.5%[9.22 µM],14.1µM*,-13.2%,-0.9%
COc1ccc(NC(=O)Cc2c(SC)c3ccccc3n2Cc2ccccc2)cc1,-0.8,-2.3%,13.2%,3.4%,-4.8%[10 µM],-3.1%
CCCCCCCCO,nt,-4.6%,nt,-28.2%,-4.2%,nt
O=C1S/C(=C\c2ccc(N3CCOCC3)o2)C(=O)N1Cc1c(F)cccc1Cl,-40.6*,?,21.0%,0.9%,-33.5%,-12.8%
